Compounds without any hit were thinned out: in the full panel of roughly 79,000, 15% have a hit. A number with no mark means an inactive call. The source made the active and inactive calls. No stated cut-off is given here; in the data, active means growth inhibition above about 70%; inactive means the rest.

Here are results for 39 compounds from PubChem BioAssay (NCI).

The nature of test [1]: NCI Yeast Anticancer Drug Screen. Data for the rad50 strain (AID 155).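 Further: 0% = growth of vehicle-only cultures of the same strain.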 The settings on record: S. cerevisiae rad50 strain growth inhibition; at 50.0 µM; stronger effect = higher value. Summed up:
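Growth of the mutant yeast was measured after compound exposure and referenced to vehicle-treated cultures.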

Test [2] can be described thus: NCI Yeast Anticancer Drug Screen. Data for the mec2-1 strain (AID 157). Conditions: S. cerevisiae mec2-1 strain, at 50.0 µM, stronger effect = higher value. In outline:
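Mutant yeast (mec2-1) grown with compound; growth inhibition relative to vehicle control reported.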

Test [3] is described as follows: NCI Yeast Anticancer Drug Screen. Data for the sgs1 mgt1 strain (AID 161).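 Further: 0% = growth of cultures given vehicle only.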 The settings on record: S. cerevisiae sgs1 mgt1 strain, at 50.0 µM, stronger effect = higher value. In outline: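 Yeast cells carrying a defined DNA-repair defect were exposed to test compounds. Growth inhibition was measured relative to vehicle-treated controls.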
A short description of test [4]: NCI Yeast Anticancer Drug Screen. Data for the cln2 rad14 strain (AID 165).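 Further: 0% = growth equal to vehicle treated cultures.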 Conditions: S. cerevisiae cln2 rad14 strain, at 50.0 µM, stronger effect = higher value. Summed up: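 Readout is yeast growth inhibition versus vehicle-treated controls, using a strain with cln2 and rad14 alterations exposed to compound.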
A short description of test [5]: NCI Yeast Anticancer Drug Screen. Data for the bub3 strain (AID 167). Conditions: S. cerevisiae bub3 mutant strain, at 50.0 µM, stronger effect = higher value. Summed up:
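Whole-cell yeast assay. The mutant strain was incubated with compounds, and growth inhibition was determined by comparison with vehicle-treated cells.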

A short description of test [6]: NCI Yeast Anticancer Drug Screen. Data for the mlh1 rad18 strain (AID 175). The settings on record: S. cerevisiae mlh1 rad18 strain growth inhibition; at 50.0 µM; stronger effect = higher value. Summed up: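 Genetically defined yeast (DNA repair-deficient) exposed to compounds; growth inhibition determined relative to vehicle.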

Take `O=C1c2ccccc2C(=O)C1(Cl)C(Cl)c1ccc([N+](=O)[O-])cc1` (centres undefined): the growth inhibition in test [1] was 99.3% (active); in test [2] it was 98.9% (active); in test [3], 99.6% (active); in test [4], 99.1% (active); in test [5] it was 99.3% (active); in test [6], 99.5% (active).

With `C/C(=N\O)c1cccc[n+]1Cc1ccccc1`, the growth inhibition in test [1] is 12.2%; in test [2], 12.7%; in test [3], -15.8%; in test [4], -21.6%; in test [5] it was 17.8%; in test [6], -3.6%.

On to `Cc1cc(CO)c(O)c(CN(CC(=O)O)CC(=O)O)c1`, for which the growth inhibition was 20.2% in test [1]; -14.9% in test [2]; 5.9% in test [3]; -1.4% in test [4]; 21.6% in test [5]; -0.7% in test [6].

For `Nc1cc(Cl)nc(Cl)n1`, the growth inhibition in test [1] was 1.5%; in test [2] it was -25.6%; in test [3], 2.45%; in test [4] it was 10.1%; in test [5], -19.4%; in test [6], 3.8%.

Regarding `CCC(=O)NC(Nc1cccc(F)c1C)(C(F)(F)F)C(F)(F)F`, the growth inhibition in test [1] is -22.4%; in test [2], 23.4%; in test [3] it was -37.4%; in test [4] it was 14.7%; in test [5], 7.25%; in test [6], -5.5%.

For the compound `CCCCNC(=O)CC(C)C(=O)O` (centres undefined), the growth inhibition was 2.8% in test [1]; -1.35% in test [2]; -6.1% in test [3]; -20.8% in test [4]; -1.55% in test [5]; 6.1% in test [6].

As to `COC(=O)c1ccc(/C=C2\Oc3ccccc3C2=O)cc1`, the growth inhibition in test [1] was -54.1%; in test [2], -62.2%; in test [3], -39%; in test [4] it was -8.5%; in test [5] it was -22.9%; in test [6] it was -44.5%.

As to `Cc1c(Cl)cccc1NC(=O)Sc1ccc(C(C)(C)C)cc1`, the growth inhibition in test [1] was 21.1%; in test [2], 11.4%; in test [3], 12.5%; in test [4], 19.1%; in test [5] it was 11.4%; in test [6], 15.5%.

Turning to `CC12CCC(/C(=C/N(O)/C=C3\C(=O)C4(C)CCC3C4(C)C)C1=O)C2(C)C`, the growth inhibition is -17.6% in test [1]; -11.8% in test [2]; -30.1% in test [3]; 1.85% in test [4]; 6.75% in test [5]; 0.8% in test [6].

For `CC(C)CC(C#N)C(=O)O` (centres undefined), the growth inhibition in test [1] was -1.45%; in test [2] it was -1.95%; in test [3] it was -5.15%; in test [4], 5.45%; in test [5] it was -4.35%; in test [6], 2.1%.

In the case of `Fc1cccc2nc(-c3ccccc3)cc(OCc3ccccc3)c12`, the growth inhibition was 0.9% in test [1]; 8.3% in test [2]; -30.6% in test [3]; -1% in test [4]; 11.8% in test [5]; -3.4% in test [6].

In the case of `CCN(CC)CCNc1ccc(N)c2sc3ccccc3c(=O)c12`, the growth inhibition was 8.45% in test [1]; 3.8% in test [2]; -18.7% in test [3]; -8.25% in test [4]; -37.6% in test [5]; -29.1% in test [6].

As to `CC(=O)[O][Ga]([Cl])[O]C(C)=O`, the growth inhibition in test [1] was 22.2%; in test [2], 27.2%; in test [3] it was 34.1%; in test [4], 34.3%; in test [5] it was 30.3%; in test [6] it was 14.3%.

For `N#CCC(=O)N/N=C1/C(=O)N(c2cc(Cl)ccc2Cl)C(=O)C(=O)C1c1nc2ccccc2s1` (centres undefined), the growth inhibition is 42.8% in test [1]; 27.8% in test [2]; 38.1% in test [3]; 19.9% in test [4]; -0.5% in test [5]; 51% in test [6].

With `OCC(O)C(O)Cc1cnc(C(O)C(O)C(O)CO)cn1` (centres undefined), the growth inhibition in test [1] was 6.65%; in test [2] it was 5.65%; in test [3], -6.95%; in test [4] it was -20.2%; in test [5] it was -9.45%; in test [6] it was 6.4%.

Turning to `Cc1cc(Sc2ccc(Cl)cc2)nc(Sc2ccc(Cl)cc2)c1C#N`, the growth inhibition is 7.6% in test [1]; -30.5% in test [2]; -27.9% in test [3]; -20.6% in test [4]; -10.7% in test [5]; -26.9% in test [6].

Take `N#Cc1nnn(-c2ccccc2)n1`: the growth inhibition in test [1] is 24.2%; in test [2], 13.5%; in test [3], 2.9%; in test [4] it was -15.7%; in test [5], 4%; in test [6], 22.5%.

On to `OCC(Cl)(Cl)C(Cl)(Cl)CO`, for which the growth inhibition in test [1] was 8.2%; in test [2], -14.5%; in test [3] it was -12.7%; in test [4] it was -0.95%; in test [5], -28.6%; in test [6], -17.8%.

On to `CCC1=C(O)C(=O)C(C)(C)C1=O`, for which the growth inhibition in test [1] is -5.85%; in test [2], -5.2%; in test [3], -3.15%; in test [4] it was -2.7%; in test [5], 15.9%; in test [6] it was 9.45%.

Turning to `COc1ccc(-c2cc(=O)c3cccnc3[nH]2)cc1`, the growth inhibition in test [1] was 30.1%; in test [2], 12.9%; in test [3] it was 32.4%; in test [4], 0.7%; in test [5], 12.2%; in test [6] it was 21.1%.

In the case of `CCN(CC)C(=S)N/N=C/c1ccccn1`, the growth inhibition in test [1] was 89.5% (active); in test [2], 92% (active); in test [3], 91% (active); in test [4], 89.2% (active); in test [5], 89.8% (active); in test [6], 90.3% (active).

As for `CCC1C(=O)OCc2c1cc1n(c2=O)CCC12OCCO2` (centres undefined), the growth inhibition in test [1] is 0.1%; in test [2], -15.1%; in test [3] it was -36.8%; in test [4], -17.6%; in test [5], -23.8%; in test [6], -15.6%.

Consider `c1ccc(Cn2ccnc2CSCCSCc2nccn2Cc2ccccc2)cc1`, for which the growth inhibition is 17.5% in test [1]; 37.2% in test [2]; -5.8% in test [3]; 12.9% in test [4]; -0.65% in test [5]; 29.9% in test [6].

As to `CCCCCCCCCCCC(=O)OCC`, the growth inhibition in test [1] was 26.8%; in test [2] it was 22.4%; in test [3], 8.45%; in test [4], 25.2%; in test [5], 9.15%; in test [6], 8.7%.

Regarding `C=C(C(=O)O)C(=O)O`, the growth inhibition in test [1] was -14.4%; in test [2] it was -3.6%; in test [3], -2.2%; in test [4], 4.35%; in test [5], 2%; in test [6], -4.7%.

Take `N#CC(NNC(=O)Cc1ccccc1)c1ccccc1O` (centres undefined): the growth inhibition in test [1] is 0.8%; in test [2] it was -10%; in test [3], -2.05%; in test [4] it was -19.4%; in test [5], -21.7%; in test [6], -12.8%.

In the case of `COc1ccc(NC(=O)NCc2ccc(C)cc2)cc1`, the growth inhibition is 4.45% in test [1]; 33.8% in test [2]; 33.8% in test [3]; -5.5% in test [4]; 7.85% in test [5]; 26.9% in test [6].

Consider `S=C1NNC(=S)NN1`, for which the growth inhibition in test [1] was 43.7%; in test [2], 29.8%; in test [3], 39.9%; in test [4], 37.9%; in test [5], 49.9%; in test [6] it was 62.7%.

Regarding `COc1ccc(-c2nc(SCc3ccc(Cl)cc3)[nH]c(=O)c2CCO)cc1`, the growth inhibition in test [1] is 32.3%; in test [2], -7.75%; in test [3], -4.45%; in test [4], 3.15%; in test [5] it was -3.45%; in test [6], 10.4%.

With `COc1ccc(/C(=C/n2ccnc2)C(O)c2ccc(OC)c(OC)c2)cc1OC` (centres undefined), the growth inhibition was -16.5% in test [1]; -11.8% in test [2]; -31.8% in test [3]; -2.25% in test [4]; -2.8% in test [5]; -11.3% in test [6].

In the case of `COc1ccc(N=Nc2c(C)c(C#N)c(=S)n(C3OC(CO)C(O)C(O)C3O)c2-c2ccccc2)cc1` (centres undefined), the growth inhibition was 0.55% in test [1]; 2.85% in test [2]; 20.1% in test [3]; 10.7% in test [4]; 11.8% in test [5]; 23.9% in test [6].

For the compound `O=c1[nH]c(=S)c2ncn(C3OC(CO)C(O)C3O)c2[nH]1` (centres undefined), the growth inhibition was -0.5% in test [1]; -13.7% in test [2]; -11.1% in test [3]; 4.4% in test [4]; -1.1% in test [5]; 11.8% in test [6].

For `Cc1cccc(C)c1NC(=O)C(=O)CC(=O)c1cccc([N+](=O)[O-])c1`, the growth inhibition in test [1] is 45.4%; in test [2], 11.9%; in test [3], 2.2%; in test [4] it was 24.4%; in test [5], 19.2%; in test [6] it was 40.9%.

On to `Cc1nc(-c2nc(C)c(C(=O)NN(C)C)s2)sc1C(=O)NN(C)C`, for which the growth inhibition in test [1] is 28.4%; in test [2], -7.8%; in test [3], 23.2%; in test [4] it was 23.7%; in test [5], 3.1%; in test [6], 22%.

As to `CN(C)CC1CCCC/C1=N/O` (centres undefined), the growth inhibition in test [1] is 0.5%; in test [2], -6.75%; in test [3], -9.4%; in test [4] it was -17.5%; in test [5], 2.55%; in test [6] it was -5.15%.

For `Cc1nnc(-n2nc(-c3ccc(Cl)cc3)cc2N)[nH]c1=O`, the growth inhibition in test [1] is 54%; in test [2], 12.1%; in test [3] it was 22.4%; in test [4], 12.8%; in test [5] it was 23.4%; in test [6] it was 34%.

For `CCCCCC/C=C/CCCCCCCC(=O)O`, the growth inhibition is 3.15% in test [1]; -25.1% in test [2]; 5.3% in test [3]; -9.9% in test [4]; -1.75% in test [5]; -16.9% in test [6].

`CCOC(=O)c1cnc2ccccn2c1=O`: the growth inhibition was 5.15% in test [1]; 6.15% in test [2]; 7.3% in test [3]; 7.2% in test [4]; -18% in test [5]; -2.25% in test [6].

`CC(c1ccccc1)C1OCCO1` (centres undefined): the growth inhibition in test [1] was -7.45%; in test [2] it was -27.4%; in test [3], -15.8%; in test [4], -30.8%; in test [5], -28.2%; in test [6], 28.7%.
